What all share (assay): DAPPL (digital affinity profiling via proximity ligation, sequencing); 10 mM Tris-HCl pH 7.5, 50 mM NaCl, 1 mM DTT, 4% glycerol, room temperature, 30 min; GST-TFs on glutathione beads, 16-mer random dsDNA library, 0.1% formaldehyde crosslink after washing; high values mean tight binding
What all share (conditions): protein: recombinant; tags: N-terminal GST; dsDNA, one strand shown

One assay addresses T1, FLI1 (Homo sapiens, UniProt Q01543 1-452).
T1 sequence: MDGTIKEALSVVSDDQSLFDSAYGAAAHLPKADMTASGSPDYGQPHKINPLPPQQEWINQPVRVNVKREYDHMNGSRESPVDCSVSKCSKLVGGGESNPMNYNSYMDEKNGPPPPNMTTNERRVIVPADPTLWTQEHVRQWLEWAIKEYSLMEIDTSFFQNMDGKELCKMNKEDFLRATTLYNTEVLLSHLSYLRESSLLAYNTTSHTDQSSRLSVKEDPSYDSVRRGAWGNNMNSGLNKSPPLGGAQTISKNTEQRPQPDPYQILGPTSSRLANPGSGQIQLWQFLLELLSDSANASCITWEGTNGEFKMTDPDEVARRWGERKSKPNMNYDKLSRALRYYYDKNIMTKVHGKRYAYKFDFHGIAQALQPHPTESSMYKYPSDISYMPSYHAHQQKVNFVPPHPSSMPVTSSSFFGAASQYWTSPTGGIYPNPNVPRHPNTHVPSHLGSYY
In a few lines: (§1)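 Each value of binding signal is a hexamer's read frequency for a factor divided by the same hexamer's frequency in the tag-only sample. Barcoded, bead-captured GST fusions of human transcription factors made in yeast were pooled with that sample and incubated with 200 nmole of a random double-stranded 16-mer DNA library in Tris/NaCl/DTT/glycerol buffer at room temperature for 30 min. Washing, 0.1% formaldehyde crosslinking, proximity ligation, PCR and Illumina NextSeq500 sequencing followed.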

In a further assay the target is T2, ELK1 (Homo sapiens, UniProt P19419 1-428).
T2 sequence: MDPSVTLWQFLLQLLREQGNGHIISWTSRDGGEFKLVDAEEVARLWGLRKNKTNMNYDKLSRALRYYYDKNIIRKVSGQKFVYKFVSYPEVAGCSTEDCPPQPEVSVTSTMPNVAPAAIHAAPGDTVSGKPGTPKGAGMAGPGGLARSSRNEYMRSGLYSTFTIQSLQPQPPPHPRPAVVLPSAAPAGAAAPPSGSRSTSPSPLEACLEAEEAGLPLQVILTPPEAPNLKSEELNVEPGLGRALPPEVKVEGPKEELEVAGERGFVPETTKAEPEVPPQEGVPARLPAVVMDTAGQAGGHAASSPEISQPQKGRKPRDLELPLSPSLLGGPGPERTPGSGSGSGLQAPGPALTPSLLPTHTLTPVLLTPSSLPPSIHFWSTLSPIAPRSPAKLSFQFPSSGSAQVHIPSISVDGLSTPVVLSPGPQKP
In a few lines: as §1

The target of a further assay is T3, GABPA (Homo sapiens, UniProt Q06546 1-454).
T3 sequence: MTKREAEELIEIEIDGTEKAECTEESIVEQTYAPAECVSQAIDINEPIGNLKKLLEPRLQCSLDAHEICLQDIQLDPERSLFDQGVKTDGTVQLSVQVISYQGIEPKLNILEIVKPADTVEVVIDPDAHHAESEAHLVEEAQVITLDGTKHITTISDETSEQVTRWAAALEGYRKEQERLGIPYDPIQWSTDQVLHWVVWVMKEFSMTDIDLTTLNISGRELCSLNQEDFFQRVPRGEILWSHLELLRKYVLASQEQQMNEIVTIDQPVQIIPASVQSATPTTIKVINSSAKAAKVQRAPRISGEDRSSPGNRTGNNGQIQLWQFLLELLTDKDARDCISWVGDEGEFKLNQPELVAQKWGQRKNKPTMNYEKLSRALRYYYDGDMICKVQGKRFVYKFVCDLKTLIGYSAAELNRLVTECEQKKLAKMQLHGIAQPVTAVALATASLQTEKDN
In a few lines:
as §1

Another assay has as its target T4, ERG (Homo sapiens, UniProt P11308 1-479).
T4 sequence: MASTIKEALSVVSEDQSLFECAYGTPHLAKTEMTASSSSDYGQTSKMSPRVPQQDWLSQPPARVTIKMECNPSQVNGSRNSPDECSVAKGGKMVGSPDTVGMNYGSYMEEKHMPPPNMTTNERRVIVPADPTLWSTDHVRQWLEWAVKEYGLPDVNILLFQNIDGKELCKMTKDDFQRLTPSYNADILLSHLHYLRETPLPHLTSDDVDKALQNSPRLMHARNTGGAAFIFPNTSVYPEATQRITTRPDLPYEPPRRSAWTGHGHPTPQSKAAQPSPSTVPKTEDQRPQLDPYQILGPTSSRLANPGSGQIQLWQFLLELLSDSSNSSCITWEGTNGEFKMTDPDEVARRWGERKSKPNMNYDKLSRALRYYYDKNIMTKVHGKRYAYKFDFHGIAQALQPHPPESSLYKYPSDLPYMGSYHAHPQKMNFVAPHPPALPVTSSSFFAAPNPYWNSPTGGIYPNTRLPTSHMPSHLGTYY
In a few lines:
as §1

The target in the next assay is ELF1 (Homo sapiens, UniProt P32519 1-619). In a few lines: as §1
ELF1, sequence (P32519 whole entry): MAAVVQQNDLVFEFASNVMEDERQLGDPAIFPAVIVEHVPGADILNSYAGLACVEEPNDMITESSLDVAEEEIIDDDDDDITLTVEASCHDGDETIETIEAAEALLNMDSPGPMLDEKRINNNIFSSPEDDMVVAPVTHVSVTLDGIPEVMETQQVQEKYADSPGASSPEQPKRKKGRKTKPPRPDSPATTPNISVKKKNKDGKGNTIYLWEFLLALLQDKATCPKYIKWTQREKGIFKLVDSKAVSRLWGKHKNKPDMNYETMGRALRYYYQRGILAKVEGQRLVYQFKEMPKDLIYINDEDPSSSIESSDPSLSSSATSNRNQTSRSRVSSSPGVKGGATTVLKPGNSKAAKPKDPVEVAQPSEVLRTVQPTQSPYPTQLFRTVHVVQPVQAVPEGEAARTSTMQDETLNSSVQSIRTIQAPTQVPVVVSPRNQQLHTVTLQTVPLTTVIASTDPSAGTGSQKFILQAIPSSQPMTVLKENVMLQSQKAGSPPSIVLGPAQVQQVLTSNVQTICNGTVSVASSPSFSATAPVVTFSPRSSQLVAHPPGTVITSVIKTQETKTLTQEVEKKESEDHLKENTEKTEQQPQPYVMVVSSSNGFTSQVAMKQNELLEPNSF
A further assay concerns the target T5, EHF (Homo sapiens, UniProt Q9NZC4 1-300).
T5 sequence: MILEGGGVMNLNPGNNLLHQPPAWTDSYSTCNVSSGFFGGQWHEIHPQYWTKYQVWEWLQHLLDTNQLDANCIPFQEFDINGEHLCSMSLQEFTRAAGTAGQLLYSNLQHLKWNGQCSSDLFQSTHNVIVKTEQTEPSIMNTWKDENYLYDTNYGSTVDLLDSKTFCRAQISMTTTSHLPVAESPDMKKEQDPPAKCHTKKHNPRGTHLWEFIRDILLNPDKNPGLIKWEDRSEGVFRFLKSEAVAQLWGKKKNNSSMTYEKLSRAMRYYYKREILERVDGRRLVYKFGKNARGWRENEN
The method in brief:
as §1

The target in the next assay is SPI1 (Homo sapiens, UniProt P17947 1-270). In a few lines:
as §1

Another assay has as its target SPIB (Homo sapiens, UniProt Q01892 1-262). In a few lines:
as §1

In another assay the target is T6, ELK3 (Homo sapiens, UniProt P41970 1-407).
T6 sequence: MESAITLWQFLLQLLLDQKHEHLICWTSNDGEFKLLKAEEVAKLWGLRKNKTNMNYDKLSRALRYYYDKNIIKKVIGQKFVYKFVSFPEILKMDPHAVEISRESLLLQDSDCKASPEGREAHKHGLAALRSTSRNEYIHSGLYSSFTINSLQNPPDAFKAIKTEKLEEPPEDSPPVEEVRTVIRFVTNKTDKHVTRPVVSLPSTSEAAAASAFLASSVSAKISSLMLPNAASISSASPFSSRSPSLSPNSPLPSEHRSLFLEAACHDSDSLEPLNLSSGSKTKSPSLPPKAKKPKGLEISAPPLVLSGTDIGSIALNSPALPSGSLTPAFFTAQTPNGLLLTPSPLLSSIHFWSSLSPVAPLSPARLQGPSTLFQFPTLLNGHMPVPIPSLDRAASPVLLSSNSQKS
In a few lines:
as §1

A further assay deals with T7, FEV (Homo sapiens, UniProt Q99581 1-238).
T7 sequence: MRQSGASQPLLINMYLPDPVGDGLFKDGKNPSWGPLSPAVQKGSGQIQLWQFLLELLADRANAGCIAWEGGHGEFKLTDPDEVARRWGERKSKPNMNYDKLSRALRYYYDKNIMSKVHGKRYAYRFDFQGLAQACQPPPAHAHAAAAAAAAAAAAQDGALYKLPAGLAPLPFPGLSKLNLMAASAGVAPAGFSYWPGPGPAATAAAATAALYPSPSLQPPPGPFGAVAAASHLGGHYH
The method in brief: as §1

The target of a further assay is ETV5 (Homo sapiens, UniProt P41161 1-510). The method in brief: as §1
ETV5, sequence (P41161 whole entry): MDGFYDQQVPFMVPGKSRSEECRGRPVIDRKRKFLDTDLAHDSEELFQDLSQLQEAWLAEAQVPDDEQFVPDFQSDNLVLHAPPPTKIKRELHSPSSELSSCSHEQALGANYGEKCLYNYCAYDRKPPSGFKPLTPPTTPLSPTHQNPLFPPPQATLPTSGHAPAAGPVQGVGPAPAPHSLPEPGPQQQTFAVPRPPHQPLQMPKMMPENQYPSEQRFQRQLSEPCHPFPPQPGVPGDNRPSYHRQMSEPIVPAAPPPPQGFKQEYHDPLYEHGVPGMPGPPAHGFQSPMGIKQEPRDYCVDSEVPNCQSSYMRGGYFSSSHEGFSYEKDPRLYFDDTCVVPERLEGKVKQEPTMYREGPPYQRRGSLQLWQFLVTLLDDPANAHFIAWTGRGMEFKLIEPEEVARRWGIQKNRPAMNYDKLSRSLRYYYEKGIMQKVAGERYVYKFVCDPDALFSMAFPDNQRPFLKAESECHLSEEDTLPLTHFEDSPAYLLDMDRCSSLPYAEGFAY
A further assay addresses T8, SPIC (Homo sapiens, UniProt Q8N5J4 1-248).
T8 sequence: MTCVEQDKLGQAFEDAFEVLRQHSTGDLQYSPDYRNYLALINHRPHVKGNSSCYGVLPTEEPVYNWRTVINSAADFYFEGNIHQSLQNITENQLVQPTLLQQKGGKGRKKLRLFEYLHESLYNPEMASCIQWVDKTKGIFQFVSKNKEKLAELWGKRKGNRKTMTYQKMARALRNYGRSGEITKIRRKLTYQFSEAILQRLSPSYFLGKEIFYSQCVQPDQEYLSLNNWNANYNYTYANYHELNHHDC
The method in brief:
as §1

A further assay concerns the target ELF4 (Homo sapiens, UniProt Q99607 1-663). In a few lines:
as §1

Another assay deals with T9, ELK4 (Homo sapiens, UniProt P28324-2 1-405).
T9 sequence: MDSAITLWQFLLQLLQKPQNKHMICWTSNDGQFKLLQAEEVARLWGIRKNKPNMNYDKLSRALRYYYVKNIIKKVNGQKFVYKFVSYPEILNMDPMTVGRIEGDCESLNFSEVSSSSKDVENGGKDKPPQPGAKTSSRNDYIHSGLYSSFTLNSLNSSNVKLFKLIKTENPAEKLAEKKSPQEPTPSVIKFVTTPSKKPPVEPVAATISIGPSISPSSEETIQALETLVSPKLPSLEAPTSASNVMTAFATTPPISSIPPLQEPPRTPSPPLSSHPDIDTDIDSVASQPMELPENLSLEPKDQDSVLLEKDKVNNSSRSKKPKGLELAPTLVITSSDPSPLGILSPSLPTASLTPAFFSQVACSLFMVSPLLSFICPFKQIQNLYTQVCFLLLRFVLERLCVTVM
The method in brief:
as §1

The target of another assay is T10, ETV2 (Homo sapiens, UniProt O00321 1-342).
T10 sequence: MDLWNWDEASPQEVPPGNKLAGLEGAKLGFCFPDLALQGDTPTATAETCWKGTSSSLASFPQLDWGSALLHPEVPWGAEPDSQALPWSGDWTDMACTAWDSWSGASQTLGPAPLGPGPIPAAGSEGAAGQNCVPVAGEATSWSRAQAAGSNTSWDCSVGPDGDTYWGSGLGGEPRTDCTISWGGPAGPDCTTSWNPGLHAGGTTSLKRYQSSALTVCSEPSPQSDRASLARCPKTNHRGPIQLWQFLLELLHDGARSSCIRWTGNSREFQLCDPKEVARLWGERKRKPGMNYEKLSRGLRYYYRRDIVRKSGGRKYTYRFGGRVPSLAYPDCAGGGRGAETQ
In a few lines:
as §1

The next assay deals with T11, ELF3 (Homo sapiens, UniProt P78545 1-371).
T11 sequence: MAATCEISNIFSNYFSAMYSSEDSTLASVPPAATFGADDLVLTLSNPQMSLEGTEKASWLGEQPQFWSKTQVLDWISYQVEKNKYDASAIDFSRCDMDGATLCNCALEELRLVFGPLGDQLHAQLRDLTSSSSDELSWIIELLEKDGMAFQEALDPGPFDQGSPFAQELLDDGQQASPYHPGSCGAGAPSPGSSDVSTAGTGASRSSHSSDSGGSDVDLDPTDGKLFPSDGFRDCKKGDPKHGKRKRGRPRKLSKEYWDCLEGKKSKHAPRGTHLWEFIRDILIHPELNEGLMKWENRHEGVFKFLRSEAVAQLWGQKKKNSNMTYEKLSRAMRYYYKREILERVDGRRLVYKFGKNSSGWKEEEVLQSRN
The method in brief: as §1

Another assay addresses ETV1 (Homo sapiens, UniProt P50549 1-477). In a few lines:
as §1

ETV1, sequence (P50549 whole entry): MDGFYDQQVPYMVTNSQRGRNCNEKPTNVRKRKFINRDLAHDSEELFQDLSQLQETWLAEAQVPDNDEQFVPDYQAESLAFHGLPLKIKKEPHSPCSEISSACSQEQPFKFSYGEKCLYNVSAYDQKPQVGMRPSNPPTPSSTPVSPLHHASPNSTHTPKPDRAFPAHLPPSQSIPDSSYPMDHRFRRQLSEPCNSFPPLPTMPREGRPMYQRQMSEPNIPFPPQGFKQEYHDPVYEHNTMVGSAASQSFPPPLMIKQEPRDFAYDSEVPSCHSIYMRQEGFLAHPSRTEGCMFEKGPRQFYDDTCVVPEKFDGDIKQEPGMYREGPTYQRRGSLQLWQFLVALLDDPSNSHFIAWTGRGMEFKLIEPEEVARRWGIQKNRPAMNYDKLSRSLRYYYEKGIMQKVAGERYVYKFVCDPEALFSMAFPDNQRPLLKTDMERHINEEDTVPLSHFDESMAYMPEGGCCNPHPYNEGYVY
ELF4, sequence (Q99607 whole entry): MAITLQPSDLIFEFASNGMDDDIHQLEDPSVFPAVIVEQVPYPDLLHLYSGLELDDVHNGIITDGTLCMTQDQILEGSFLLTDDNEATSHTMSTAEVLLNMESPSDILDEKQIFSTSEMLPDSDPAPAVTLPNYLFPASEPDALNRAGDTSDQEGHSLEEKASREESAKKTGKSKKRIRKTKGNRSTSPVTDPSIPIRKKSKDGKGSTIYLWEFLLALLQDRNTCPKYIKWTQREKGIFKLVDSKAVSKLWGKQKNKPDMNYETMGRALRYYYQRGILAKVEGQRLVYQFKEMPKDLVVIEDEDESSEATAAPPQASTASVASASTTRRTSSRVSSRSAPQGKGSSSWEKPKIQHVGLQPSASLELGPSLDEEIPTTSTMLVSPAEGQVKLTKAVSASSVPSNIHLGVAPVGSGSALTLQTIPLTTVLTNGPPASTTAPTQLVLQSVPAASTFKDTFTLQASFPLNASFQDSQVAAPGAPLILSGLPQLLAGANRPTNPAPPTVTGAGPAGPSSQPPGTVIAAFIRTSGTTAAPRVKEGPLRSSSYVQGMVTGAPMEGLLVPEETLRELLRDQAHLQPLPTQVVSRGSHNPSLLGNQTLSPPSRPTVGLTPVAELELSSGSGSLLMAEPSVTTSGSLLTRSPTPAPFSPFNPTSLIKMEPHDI
SPIB, sequence (Q01892 whole entry): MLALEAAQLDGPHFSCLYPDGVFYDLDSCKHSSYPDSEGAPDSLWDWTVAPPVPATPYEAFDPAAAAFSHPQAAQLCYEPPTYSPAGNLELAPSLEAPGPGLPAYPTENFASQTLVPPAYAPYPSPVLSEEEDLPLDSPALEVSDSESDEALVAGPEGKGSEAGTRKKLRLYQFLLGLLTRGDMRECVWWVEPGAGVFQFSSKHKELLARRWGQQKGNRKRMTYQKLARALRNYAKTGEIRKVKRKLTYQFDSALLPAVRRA

Regarding TGCCAT, the binding signal was 1.11 fold enrichment (6-mer frequency, TF over GST control) in the assay with FLI1; 1.06 fold enrichment (6-mer frequency, TF over GST control) with ELK1; 1.26 fold enrichment (6-mer frequency, TF over GST control) in the assay with GABPA; 1.21 fold enrichment (6-mer frequency, TF over GST control) in the assay with ERG; 1.1 fold enrichment (6-mer frequency, TF over GST control) with ELF1; 1.21 fold enrichment (6-mer frequency, TF over GST control) in the assay with EHF. Besides, the binding signal with SPI1 is 1.17 fold enrichment (6-mer frequency, TF over GST control); with SPIB, 1.16 fold enrichment (6-mer frequency, TF over GST control); with ELK3, 1.12 fold enrichment (6-mer frequency, TF over GST control); in the assay with FEV, 1.07 fold enrichment (6-mer frequency, TF over GST control); with ETV5, 1.03 fold enrichment (6-mer frequency, TF over GST control); with SPIC, 1.12 fold enrichment (6-mer frequency, TF over GST control). Moreover, the binding signal with ELF4 is 1.1 fold enrichment (6-mer frequency, TF over GST control); with ELK4 it was 1.11 fold enrichment (6-mer frequency, TF over GST control); in the assay with ETV2 it was 1.14 fold enrichment (6-mer frequency, TF over GST control); with ELF3, 1.08 fold enrichment (6-mer frequency, TF over GST control); with ETV1, 1.17 fold enrichment (6-mer frequency, TF over GST control).
Turning to GTATCA, the binding signal is 1.14 fold enrichment (6-mer frequency, TF over GST control) with FLI1; 1.07 fold enrichment (6-mer frequency, TF over GST control) with ELK1; 1.18 fold enrichment (6-mer frequency, TF over GST control) with GABPA; 1.05 fold enrichment (6-mer frequency, TF over GST control) with ERG; 1.05 fold enrichment (6-mer frequency, TF over GST control) with ELF1; 1.1 fold enrichment (6-mer frequency, TF over GST control) with EHF. The binding signal with SPI1 was 1.06 fold enrichment (6-mer frequency, TF over GST control); in the assay with SPIB, 1.02 fold enrichment (6-mer frequency, TF over GST control); in the assay with ELK3, 1.1 fold enrichment (6-mer frequency, TF over GST control); with FEV it was 1.04 fold enrichment (6-mer frequency, TF over GST control); in the assay with ETV5, 1.01 fold enrichment (6-mer frequency, TF over GST control); with SPIC it was 1.03 fold enrichment (6-mer frequency, TF over GST control). For the same sequence, the binding signal with ELF4 is 1.05 fold enrichment (6-mer frequency, TF over GST control); with ELK4 it was 1.12 fold enrichment (6-mer frequency, TF over GST control); in the assay with ETV2 it was 1.12 fold enrichment (6-mer frequency, TF over GST control); in the assay with ELF3, 1.17 fold enrichment (6-mer frequency, TF over GST control); with ETV1, 1.05 fold enrichment (6-mer frequency, TF over GST control).
